# From PubChem
# A selection: hits, their analogues and other compounds. The true share with any hit is near 2.6%.
# Mcl1 Noxa PPI: Mcl-1/Noxa interaction inhibition | inhibition, % at 21.7 µM | 220,000 compounds, 1.5% hits | TR-FRET Mcl-1/Noxa peptide binding, 2 h | Q07820;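 active = compounds that cut the protein-peptide binding signal by more than 50% relative to plate controls in a single-dose test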;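 note: His-tagged Mcl-1 with rhodamine Noxa BH3 peptide and terbium anti-His antibody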
# Target sequence (Q07820 whole entry, looked up): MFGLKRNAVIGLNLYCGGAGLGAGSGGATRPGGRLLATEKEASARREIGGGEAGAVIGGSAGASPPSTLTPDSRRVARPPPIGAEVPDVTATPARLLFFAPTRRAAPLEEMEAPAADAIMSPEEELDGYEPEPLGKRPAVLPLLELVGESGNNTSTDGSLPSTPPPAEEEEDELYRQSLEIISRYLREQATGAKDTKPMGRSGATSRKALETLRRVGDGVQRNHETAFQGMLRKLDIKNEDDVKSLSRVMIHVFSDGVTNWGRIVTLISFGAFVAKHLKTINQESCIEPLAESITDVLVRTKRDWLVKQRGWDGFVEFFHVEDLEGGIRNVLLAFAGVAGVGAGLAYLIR
# MCL1-BIM inh: MCL1-BIM-BH3 interaction inhibition (human); AID 2057; inhibition, % at 10.9 µM; 320,000 compounds, 0.68% hits; GST-MCL1 / FITC-Bim-BH3 fluorescence polarization; Q07820;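 active = inhibition above the mean inhibition of all tested compounds plus 3 SD, set per campaign, cut at about 40% in these data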;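 note: higher means more loss of mP so more displacement of Bim peptide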
# Mcl-1 Bim block: inhibitors of Bim-Mcl-1 interaction, human; 190,000 compounds, 0.1% hits; Bead-based flow cytometry, Bim peptide-Mcl-1 binding; Q07820; inhibition, % at 10 µM; in the data active = inhibition above about 40%
# 14-3-3 Bad inh: disrupts binding of bovine 14-3-3 zeta to phospho-Bad peptide | P63103 | TR-FRET 14-3-3zeta/Dy647-pBad peptide displacement, 1 h | inhibition, % at 21.7 µM | 220,000 compounds, 0.71% hits;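 active = inhibition above about 70%, limit read from the data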
# eIF4E-4G inh: inhibitors of eIF4E and eIF4G interaction in translation initiation | P63073+Q04637 | TR-FRET eIF4E-eIF4GI(517-606) binding, 2 h | inhibition, % at 21.7 µM | 220,000 compounds, 0.37% hits | AID 782;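 active = inhibition above about 30%, limit read from the data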
# Mcl1-Bid inh: Mcl-1/Bid interaction inhibition. Q07820. TR-FRET Mcl-1/Bid-Dy647 peptide binding, 1536-well. inhibition, % at 21.7 µM. 220,000 compounds, 0.97% hits;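 active = compounds that cut the binding signal by more than half at the single screening dose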;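 note: His-tagged Mcl-1 with europium anti-His antibody binding Bid BH3 peptide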
# Hits are given with their value; - = inactive; . = no result shown; [ ] = another dose, or the depositor's remark.
SMILES,Mcl1 Noxa PPI,MCL1-BIM inh,Mcl-1 Bim block,14-3-3 Bad inh,eIF4E-4G inh,Mcl1-Bid inh
CC1=C(C(=O)OCC(C)C)C(c2ccsc2)NC(=O)N1 (configuration not stated),78.6,-,-,-,-,-
COc1ccccc1/C=C/C(=O)c1cc(Br)ccc1OC(=O)c1ccco1,.,-,.,.,.,.
COc1ccc(Br)cc1-c1noc(-c2ccccc2)n1,-,-,-,-,-,-
O=c1[nH][nH]c2c(N=Cc3ccccc3O)ccc(F)c12,94.5,.,.,70.3,-,-
O=C1NC2=C(C(=O)CCC2)C(c2ccccc2Cl)N1 (configuration not stated),.,-,.,.,.,.
COc1cccc(/C=N/NC(=O)c2ccc(CN3c4cccc5cccc(c45)S3(=O)=O)cc2)c1,-,-,-,-,-,-
COc1ccc(Nc2ncc(C(=O)N3CCN(c4ccc(F)cc4)CC3)c3ccccc23)cc1,-,-,-,-,-,99
NC(=O)COC(=O)c1ccc2noc(-c3ccccc3)c2c1,.,-,.,.,.,.
COc1cc(/C=N/Nc2nn3cnnc3c3ccccc23)ccc1O,68,-,-,-,-,-
O=C1CSC(=S)N1c1ccc(F)cc1,.,-,.,.,.,.
Cc1cc2nc3c(=O)[nH]c(=O)[nH]c3nc2c([N+](=O)[O-])c1N,71,.,-,73,50,-
CC(=O)c1ccc(NC(=O)C(C)Nc2ccc(Cl)cc2)cc1 (configuration not stated),-,-,-,-,-,-
CCOC(=O)CSc1ccc2nnc(CCNS(=O)(=O)c3ccccc3)n2n1,-,-,-,83,-,-
Cc1ccccc1C(=O)Nc1ccc2c(C#N)c3nc4ccccc4nc3n2c1,70,-,-,89[fluorescence artefact?],-,84
Cc1cccc(N2CCN(C(=O)c3ccc(NC4=NC5CS(=O)(=O)CC5S4)cc3)CC2C)c1 (configuration not stated),.,-,.,.,.,.
O=C(O)c1ccccc1N/N=C/c1cc(Br)cc(Br)c1O,82.7,-,.,-,-,-
Cc1cc(/C=c2\sc3nc4ccccc4n3c2=O)c(C)n1-c1ccc(C(=O)O)cc1,64.8,.,-,-,-,-
Cc1ccc(C)c(NS(=O)(=O)c2ccc(OCC(=O)N3CCCC3)cc2)c1,-,-,-,-,-,-
COc1cccc2c1c(NC(=O)Nc1ccc(F)cc1F)nn2C,-,-,.,-,-,67
CC(C)CNC(=O)CSc1nc2scc(-c3ccccc3)c2c(=O)[nH]1,54,-,-,-,-,-
O=C(NCCCCc1ccccc1)C1CC(c2ccccc2[N+](=O)[O-])=NO1 (configuration not stated),100,-,-,-,-,-
CCOc1cc(C(=O)Nc2ccc3c4c(cccc24)C(=O)N3CC)cc(OCC)c1OCC,-,-,-,-,59,-
C=CCOC(=O)Nc1ccc(Cl)cc1NC(=O)OCC=C,-,-,-,-,-,-
COc1cc(OC)cc(C(=O)N2CCN(C3CCN(Cc4ccccc4)CC3)CC2)c1,-,-,-,73,-,-
CCCCCC1CC(CC#CCN2CCOCC2)C(=O)O1 (configuration not stated),-,-,-,-,-,51
SMILES,Mcl1 Noxa PPI,MCL1-BIM inh,Mcl-1 Bim block,14-3-3 Bad inh,eIF4E-4G inh,Mcl1-Bid inh
NC(=O)c1cc(N2C(=O)C=CC2=O)ccc1Cl,68,-,-,-,-,-
CCN(CC)CCNC(=O)c1ccc(NC(=O)C2CCN(c3ncnc4sc(C)c(C)c34)CC2)cc1,.,-,.,.,.,.
CC(=O)n1cc([C@@H]2C=C(C(=O)N3CCN(Cc4ccc5c(c4)OCO5)CC3)O[C@H](OCCCCO)C2)c2ccccc21,-,-,-,-,-,-
N#Cc1ccsc1NC(=O)COC(=O)C1=NNC(=O)CC1,.,-,.,.,.,.
O=c1c2ccccc2sn1-c1cc(S(=O)(=O)N2CCOCC2)ccc1N1CCCC1,63.8,-,-,-,55.6,-
Nc1ccc(S(=O)(=O)Nc2cnc3ccccc3n2)cc1,-,-,.,-,-,-
C#CCOCCOCCOCCNc1nc(N2CCN(C(=O)[C@H]([C@@H](C)CC)n3cc([C@@H](N)Cc4ccc(O)cc4)nn3)CC2)nc(N2CCN(C(=O)[C@H](Cc3cc4ccccc4[nH]3)n3cc([C@@H](N)C(C)CC)nn3)CC2)n1 (some centres not stated),-,-,-,-,-,-
COc1ccc(CCNC(=O)C2CCN(S(=O)(=O)c3cccc4nonc34)CC2)cc1OC,66.1,-,-,-,-,-
S=C(Nc1ccc2nc(-c3ccccn3)c(-c3ccccn3)nc2c1)N1CCCCCC1,-,41,-,-,-,-
CCCCCCSc1ccc([C@H]2N[C@@](CC(C)C)(C(=O)OC)[C@H]3C(=O)N(CC)C(=O)[C@@H]23)cc1,.,-,.,.,.,.
Cc1nc2sccn2c1-c1nc(-c2cc3ccccc3o2)cs1,54,-,-,-,-,-
O=C(NCCc1ccc(Cl)cc1)c1cc(-c2ccccn2)nc2ccccc12,.,-,.,.,.,.
COc1cccc(CN2CC(C(=O)N(C)CCCC3CCCC3)CCC2=O)c1 (configuration not stated),.,-,.,.,.,.
Clc1ccccc1CN1CCC(Cc2ccccc2)CC1,-,-,-,-,-,53.8
COc1cccc(CNC(=O)CCS(=O)(=O)c2ccccc2Cl)c1,.,-,.,.,.,.
Cc1nn(CCc2nn[nH]n2)c2nc(-c3ccc(C4CCCCC4)cc3)cc(C(F)(F)F)c12,-,-,-,-,-,59
O=C1NCCCC2c3cc(O)c4ccccc4c3OC12N1CCCCC1 (configuration not stated),78.2,56.6,-,-,-,-
N#C/C(=C\c1ccc([N+](=O)[O-])o1)C(=O)Nc1ccc(F)cc1,64.7,-,-,-,-,-
O=[N+]([O-])c1ccc(C(=Nc2cccc3ccccc23)N2CCOCC2)cc1,-,-,-,97[fluorescence artefact?],-,-
CCCOc1ccc(/C=c2\sc3nc(-c4ccco4)nn3c2=O)cc1OCC,-,-,-,-,-,-
